A selection: hits, their analogues and other compounds. The true share with any hit is near 3.3%.
Tb PYK inh = blocks Trypanosoma brucei pyruvate kinase; TbPYK enzyme, Kinase-Glo Plus ATP luminescence, 45 min; Potency, µM (titrated, usually from 76.8 µM), without a hit: at the top dose activity, negative = inhibition, most hits filed as inhibitors; actives 0.12% (n = 410,000); further: on the % scale 0 is the no-effect control and ±100 the full control effect; nearly all actives have a fitted effect of over 50% in size
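Screened from lowest to highest concentration, compounds were pinned into TbPYK/substrate mixtures, and ADP (130 uM final) was added. Plates sat at room temperature for 45 min prior to Kinase-Glo Plus detection by luminescence.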
AmpC no deterg = blocks E. coli AmpC beta-lactamase in detergent-free assay. actives 0.52% (n = 330,000). AmpC nitrocefin hydrolysis, absorbance 480 nm, 0.0001% Triton. Potency, µM (highest dose often 57.1 µM), for inactives: at the highest dose activity change, negative = inhibition, actives largely listed as inhibitors. AID 485341. P00811;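 further: plate controls were no compound for no effect and no enzyme for full effect; nearly all actives have a fitted effect of over 20% in size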
Target sequence (P00811 whole entry, looked up): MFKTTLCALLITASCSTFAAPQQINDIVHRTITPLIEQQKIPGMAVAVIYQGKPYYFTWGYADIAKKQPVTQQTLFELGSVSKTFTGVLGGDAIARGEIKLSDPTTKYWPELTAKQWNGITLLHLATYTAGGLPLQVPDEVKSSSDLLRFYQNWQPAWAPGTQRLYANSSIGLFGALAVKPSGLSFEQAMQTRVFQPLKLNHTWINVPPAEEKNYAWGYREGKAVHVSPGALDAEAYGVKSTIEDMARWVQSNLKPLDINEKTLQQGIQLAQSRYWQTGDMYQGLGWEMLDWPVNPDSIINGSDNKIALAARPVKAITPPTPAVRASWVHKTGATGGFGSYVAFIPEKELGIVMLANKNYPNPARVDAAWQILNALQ
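AmpC (5.3 nM in the dispensed reagent) in 20 mM phosphate pH 7.0 with 0.01% (detergent screen) or 0.0001% Triton X-100 was preincubated with compounds for 15 min at room temperature. Nitrocefin was then added from an 800 uM solution, and hydrolysis was followed at 480 nm.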
AmpC inh detg = blocks E. coli AmpC beta-lactamase in detergent assay. Potency, µM (titrated, usually from 114 µM), for the others: at the highest dose activity change, negative = inhibition, most hits filed as inhibitors. P00811. AmpC hydrolysis of nitrocefin, absorbance 480 nm, 0.01% Triton. actives 0.041% (n = 370,000);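 further: 0% = no-compound wells and -100% = no-enzyme wells; nearly all actives have a fitted effect of over 25% in size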
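AmpC (5.3 nM in the dispensed reagent) in 20 mM phosphate pH 7.0 with 0.01% (detergent screen) or 0.0001% Triton X-100 was preincubated with compounds for 15 min at room temperature. Nitrocefin was then added from an 800 uM solution, and hydrolysis was followed at 480 nm.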
Sm TGR block = S. mansoni TGR enzyme inhibition; AID 485364; Potency, µM (highest dose often 114 µM), inactives show top-dose activity change, negative = inhibition, most hits filed as inhibitors; purified TGR, DTNB reduction, TNB absorbance 405 nm; Q962Y6; actives 3% (n = 360,000); further: on the % scale 0 is the no-effect control and ±100 the full control effect; nearly all actives have a fitted effect of over 60% in size
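TGR 20 nM + NADPH 100 uM (dispensed conc.), cpd preinc 15 min RT; start with NADPH (500 uM addition) then DTNB (15 mM addition). Kinetic TNB absorbance, 405 nm filter. Four-parameter Hill fit across titration.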
RE007 growth inh = less growth of the S. pombe RE007 Vpr strain. S. pombe RE007 Vpr strain, BacTiter-Glo ATP luminescence, 24 h. Potency, µM (doses to about 92.2 µM), without a hit: at the top dose activity change, negative = less growth, hits mostly inhibitors. AID 651644. actives 0.21% (n = 360,000); active means well fitted falling curve with a large enough effect; inconclusive means small, poorly fitted or top-dose-only effect; inactive means no such curve, though single readings can be large or run the other way; further: on the % scale 0 is the no-effect control and ±100 the full control effect; nearly all actives have a fitted effect of over 50% in size
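Fission yeast strain RE007, carrying one chromosomally integrated HIV-1 vpr copy, was seeded at OD 0.01 in PMG+AL medium with 23 nL pinned compound. After 24 h at 30 °C and 99% humidity, viability was read by BacTiter-Glo luminescence.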
SARS PLpro yeast = SARS-CoV PLP inhibition in yeast; S. cerevisiae expressing SARS-CoV PLpro, growth rescue; Potency, µM (doses to about 32.9 µM), inactives show at the top dose activity, positive = growth rescue, usual class: activators; actives 0.19% (n = 330,000); AID 485353; calls by dose curve; further: 0% is about no effect; nearly all actives have a fitted effect of over 55% in size
Active calls of the source: *; u = inconclusive; x = no result given; [ ] = dose if it differs, or a comment. Unless noted, the call rests on the fitted dose curve; in most records, active means well fitted curve in the direction sought with a large enough effect; inconclusive means small, poorly fitted or top-dose-only effect, or another doubt; inactive means no such curve, though single readings can be large; an effect the other way counts as inactive or inconclusive. Potency means the concentration at half of the fitted maximal effect.

SMILES	Tb PYK inh	AmpC no deterg	AmpC inh detg	Sm TGR block	RE007 growth inh	SARS PLpro yeast
O=C(Nc1ccc(F)c(Cl)c1)C1Cc2ccccc2CN1S(=O)(=O)c1ccc(F)cc1 (stereo not given)	-6%	x	13%	1%	x	x
COc1cc2oc3ccc(C#Cc4ccccn4)cc3c(=O)c2cc1OC	6%	x	x	x	4%	x
Cc1ccc(-n2ncc3c(NC4CCCCC4)ncnc32)cc1Cl	3%	x	1%	6%	x	x
O=C(O)c1ccccc1SC1CC(=O)N(c2ccccc2)C1=O (stereo not given)	1%	-18%	-11%	14µM*	10µM*	-80%
CC1CCN(C(=O)CSc2ccc(-c3ccccc3)nn2)CC1	0%	1%	-8%	20µM*	-27%	-7%
Cc1ccc(Cl)cc1N(C)C(=O)c1noc2c1CCCCC2	-7%	x	6%	7%	x	x
CCCCn1c(/C=C/c2ccco2)nc2ccccc21	1%	-23%	3%	10µM*	0%	-16%
CCC(C)(C)n1nnnc1C(c1ccc(OC)c(OC)c1)N1CCN(c2cccc(OC)c2)CC1 (stereo not given)	-12%	279%	u	u	6%	8%
COc1ccc(C(=O)c2cn(Cc3ccc(C)cc3)c3cc4c(cc3c2=O)OCO4)cc1	-2%	x	10%	2%	x	x
COc1ccc(O)c(N)c1	x	-43%	u	3.2µM*	x	1%
COc1ccc(/C=N/NC(=S)Nc2ccccc2)cc1COc1ccc(F)cc1	-7%	u	-5%	-2%	-12%	-3%
Cc1nc(Nc2ncc3c(n2)CC(C)(C)CC3=O)nc2ccccc12	5%	x	x	x	10%	x
O=C(NCc1ccco1)c1ccc([N+](=O)[O-])o1	1%	-17%	-4%	28µM*	-8%	2%
Cc1cc(CNC(=S)Nc2ccc(Br)cc2Cl)nn1C	-6%	-16%	-8%	7.9µM*	7%	0%
O=C(CCNc1ccc(F)cc1)c1ccco1	5%	-11%	5%	4µM*	6.3µM*	-11%
Cc1ccc2cc(C#N)c(N3CCCC3)nc2c1C	-3%	-38%	u	20µM*	-26%	-3%
COc1cccc(CNC(=O)CCC2CCCN(C(=O)c3cccc4c(C)c(C)[nH]c34)C2)c1 (stereo not given)	1%	120%	10%	u	3%	1%
COc1ccc(C2=NCCn3nc4cc([N+](=O)[O-])ccc4c32)cc1	-9%	1%	5%	25µM*	-1%	-1%
CC(=O)Nc1ccccc1-c1nc2ccccc2n(CC(=O)c2ccc(C)c(C)c2)c1=O	4%	x	14%	-17%	x	x
CCCCN(CC)Cc1ccc(CNC(=O)Nc2ccccc2)o1	-20%	-31%	-12%	19%	6%	2%
COc1ccc(S(=O)(=O)Cc2ccc(C(=O)NCc3ccco3)o2)cc1	-3%	-7%	u	40µM*	-5%	2%
C=C(C)C(=O)NNc1ccccc1	-9%	-1%[11.4 µM]	u	1.6µM*	126%	-1%
CN1C(=O)CC(N2CCC(C(N)=O)CC2)C1=O (stereo not given)	-2%	-21%	-3%	-16%	u	3%
Cc1ccc(C)c(C(=O)COC(=O)C(C)N2C(=O)C3C4CCC(C4)C3C2=O)c1 (stereo not given)	2%	74%	-3%	22µM*	-15%	-2%
COc1ccc(C)cc1N(CC(=O)NCCSCc1ccco1)S(=O)(=O)c1ccc(C)cc1	-3%	3%	3%	32µM*	-4%	1%
SMILES	Tb PYK inh	AmpC no deterg	AmpC inh detg	Sm TGR block	RE007 growth inh	SARS PLpro yeast
O=C(NC1CCCC1)C(c1ccncc1)N(Cc1ccco1)C(=O)c1ccc(-c2ccccc2)[nH]1 (stereo not given)	-1%	34%	6%	28µM*	-16%	-7%
O=C(NC1CCSc2ccccc21)c1cccc(Cl)c1 (stereo not given)	-1%	45%	-5%	7.9µM*	10%	-4%
Cc1ccc(SC[C@H](c2ccccc2)N2CCN(C)CCC2=O)cc1	4%	103%	4%	40µM*	-11%	5%
C#CCOc1ccccc1/C=N/NC(=O)c1ccccc1OCc1ccccc1	1%	20µM*	-9%	-19%	-10%	-2%
CCOc1ccc(CCNC(=O)c2cnc3sc(N4CCCCC4)nn3c2=O)cc1	0%	x	2%	5%	x	x
CCOc1ccc(-n2c(C)cc(C(=O)CCl)c2C)cc1	-8%	-14%	-1%	4.5µM*	u	-7%
COc1ccc(-n2nnnc2SCC(=O)N2CCOCC2)cc1	0%	0.89µM*	u	2%	6%	-3%
Cc1c(C(=O)Nc2ccccc2)sc2nc(-c3cc4cc(Cl)ccc4oc3=O)[nH]c(=O)c12	5%	x	5%	-10%	x	x
O=C(NC(=S)NCc1ccccc1)c1ccc(Br)cc1	-1%	x	x	x	6%	x
CC(=O)Nc1ccc(-c2csc(NNC(=O)c3ccc(C)cc3)n2)cc1	1%	-20%	-4%	x	8%	2%
COc1ccc(NC(=O)COc2ccc(S(=O)(=O)NC3CCCCC3)cc2)cc1OC	0%	x	18%	0%	x	x
CCOC(=O)CN1C(=O)S/C(=C/c2ccc(N3CCCCC3)o2)C1=O	-14%	-9%	2%	-9%	-5%	-14%
CN(C)CCN(C(=O)c1ccco1)c1nc2c(F)cc(F)cc2s1	-9%	x	6%	0%	x	x
COc1ccc(NC(=O)/C=C/c2ccc(C)o2)cc1S(=O)(=O)N1CCOCC1	-18%	-13%	u	18µM*	-5%	5%
Cc1ccc(-c2ccc(=O)n(CC(=O)Nc3ccc(F)c(Cl)c3)n2)cc1C	-1%	x	22%	6%	x	x
Cc1ccnc(SC2CC(=O)N(c3ccc(F)cc3)C2=O)n1 (stereo not given)	-9%	-11%	-1%	u	8%	-1%
O=C1c2[nH]nc(-c3ccccc3O)c2C(c2ccc(Cl)cc2)N1Cc1ccco1 (stereo not given)	3%	x	-1%	10%	x	x
CCN(CC)S(=O)(=O)c1cc(C(=O)Nc2cccnc2)ccc1Cl	-9%	-2%	5%	4%	-4%	5%
CCSc1ccc(-c2ccco2)nn1	-11%	-25%	-8%	13µM*	-12%	-2%
O=C(O)CCc1ccc(-c2ccccc2)n1-c1cccc(O)c1	2%	-51%	-8%	14µM*	-10%	0%
Cc1ccc(C(C[N+](=O)[O-])c2c(N)n(C)c(=O)n(C)c2=O)cc1 (stereo not given)	-10%	-21%	1%	-27%	u	-21%

Compound activity deposited in PubChem BioAssay by National Center for Advancing Translational Sciences (NCATS).
